Measured values from PubChem BioAssay AID2314 (National Center for Advancing Translational Sciences (NCATS), 2010).
Several values for one entry are separate records, joined by “and”; a condition that tells them apart may be missing. Identical values can stand only once. Hit rate of the full screen: of about 300,000 compounds, about 37,000 (12%) were called active. This excerpt belongs to a sample that is enriched for actives. A number with no mark means an inactive call. Cut-off read from the data, not from the text of the source: active = max response mostly above about 13% (no sharp cut-off); inactive = mostly below about 14%.

Test: Cycloheximide Counterscreen for Small Molecule Inhibitors of Shiga Toxin; note: read at 38.3 µM for the half of the compounds with a filed dose; 0% is about no effect
Conditions: cell reporter, cycloheximide protein synthesis inhibition counterscreen; stronger effect = higher value

Row | Compound | max response
1 | Cc1nc2sc(C(=O)c3ccccc3)c(N)c2c2c1CCCC2 | 20.5% (active)
2 | O=C(NCc1ccc2c(c1)OCO2)c1cc(F)c(F)cc1Cl | 16.6%
3 | Cc1[nH]c(C)c(S(=O)(=O)N2CCN(c3cccc(C(F)(F)F)c3)CC2)c1C(=O)N1CCCCC1 | 0.664%
4 | COc1ccc(-n2nnnc2SCC(=O)Nc2ccccc2)cc1 | -4.18%
5 | Cn1cc(Cl)c(C(=O)NNC(=S)Nc2cccc(Cl)c2)n1 | 42% (active)
6 | CCOc1ccc(-c2ccc(SCC(=O)N3CCOCC3)nn2)cc1 | 23.3%
7 | COc1c(O)cc2oc(-c3ccc(O)c(O)c3)cc(=O)c2c1O | 43% (active) and 45.2% (active)
8 | CC(C(=O)Nc1ccc(F)c(F)c1F)N1CCCCCC1 (stereo not drawn) | -2.23%
9 | COc1ccc(C2=NN(C(C)=O)C(c3ccccc3)C2)cc1 (stereo not drawn) | 20.9% (active)
10 | Cc1cc(C(=O)NC2CC(C)(C)Cc3c2cnn3-c2ccccc2)n[nH]1 (stereo not drawn) | 3.28%
11 | Cc1ccc(/C=C2/SC(=S)N(CCC(=O)NCCCN3CCOCC3)C2=O)cc1 | 11.5% (active)
12 | COc1cccc(CC2(CO)CCCN(Cc3nc(-c4cccs4)oc3C)C2)c1 (stereo not drawn) | 1.79%
13 | Cc1cc(OCCCN2CCN(Cc3ccccc3)CC2)ccc1[N+](=O)[O-] | 2.14%
14 | CC(=O)c1cc(CN2CCC(C(=O)Nc3cccc(-c4cscn4)c3)CC2)cs1 | 1.1%
15 | CCOC(=O)c1c(C)nc2c(c1C)c(=O)oc1ccccc12 | 14.3% (active)
16 | Cc1ccccc1/[N+]([O-])=C/c1ccncc1 | 9.27%
17 | CC1CCN(C(=O)c2ccccc2NC(=O)Cc2ccccc2)CC1 | 18.5%
18 | CCN(CC)c1ccc(C(=O)OCC(=O)c2ccco2)cc1 | 7.36%
19 | COC(=O)N/N=C/c1cn(CCCOc2ccc(C)cc2)c2ccccc12 | 44.1% (active)
20 | Cc1ccc(CS(=O)Cc2ccc(C(=O)N3CCOCC3)o2)cc1 (stereo not drawn) | 0.901%
21 | O=C(CCCCCn1c(=S)[nH]c2ccsc2c1=O)NC1CCCCC1 | -3.34%

Row | Compound | max response
22 | CCNC(=O)c1sccc1-n1cccc1 | 2.68%
23 | O=C(Nc1ccccc1N1CCCCC1)c1ccc2nccnc2c1 | -1.32%
24 | COc1ccc(CCN2C(=O)C(C)=C(C)C2=O)cc1OC | 1.83%
25 | O=C1C(=O)N(CC2COc3ccccc3O2)c2ccccc21 (stereo not drawn) | -1.34%
26 | COc1ccc(NC(=O)CCN2C(=O)/C(=C/c3ccc4c(c3)OCO4)SC2=S)cc1 | -1.34%
27 | O=C(Nc1nc(-c2ccncc2)cs1)C1COc2ccccc2O1 (stereo not drawn) | -3.21%
28 | CCOC(=O)c1c(/N=C/C2C(=O)CC(C)(C)CC2=O)sc(C)c1C | -5.69%
29 | c1ccc(-c2nnc(SCc3nc4ccccc4[nH]3)o2)cc1 | 10.9%
30 | OCCC1CN(Cc2cnc(-c3ccccc3)s2)CCN1CCc1ccccc1 (stereo not drawn) | -2.01%
31 | O=C1CC(c2ccccc2)=NN1c1ccc([N+](=O)[O-])cc1 | 17.2% (active)
32 | Cc1ccc(N(CC(=O)Nc2cccc(N(C)S(C)(=O)=O)c2)S(C)(=O)=O)cc1 | -1.08%
33 | COC(=O)C1=C(C)NC(=O)NC1/C=C/c1ccccc1 (stereo not drawn) | 0.456%
34 | Cc1c(NC(=S)NCc2ccc(F)cc2)cccc1[N+](=O)[O-] | -2.87%
35 | O=C(COc1ccc2c3c(c(=O)oc2c1)CCCC3)NCC(O)c1ccccc1 (stereo not drawn) | -1.36%
36 | O=C(CSc1ccc(-c2ccccn2)nn1)Nc1ccccc1 | 20% (active)
37 | COc1ccc(C[C@H](C(=O)O)N2C(=O)c3ccc(C(=O)O)cc3C2=O)cc1 | -3.3%
38 | Fc1ccc(-c2nnc(CSc3nnc(-c4ccc5c(c4)OCO5)o3)o2)cc1 | 26% (active)
39 | N#Cc1ccc(C(=O)Nc2cccc3cccnc23)c(F)c1 | -0.854%
40 | O=C(O)c1cc2c(cc1NC(=O)c1c(F)cccc1Cl)OCCCO2 | -4.07%
41 | CS(=O)(=O)N1CCN(C(=O)CSc2ccccc2)CC1 | -1.13%
42 | CCc1cc(=O)oc2c(C)c(OCC(=O)N3CC[C@@]4(O)CCCC[C@H]4C3)ccc12 | -0.987%

Row | Compound | max response
43 | COc1ccccc1N1CCN(C(=O)c2cc(=O)c3cc(C)ccc3o2)CC1 | -2.83%
44 | COc1cc(C(=O)NCC2(c3ccccc3)CCCC2)ccc1OC(C)C | -3%
45 | COc1ccc(C(CC(=O)c2ccccc2)S(=O)(=O)c2ccccc2)cc1 (stereo not drawn) | 30% (active)
46 | O=C(Nc1cccnc1)c1cc2cc(Br)ccc2oc1=O | -1.47%
47 | COc1ccccc1NC(=O)C1CCCN1S(=O)(=O)c1ccc(Cl)cc1 (stereo not drawn) | 0.961%
48 | COc1ccccc1OCCOc1ccc(/C=N/n2cnnc2)cc1 | -5.27%
49 | COc1cccc(/C(C)=N/Nc2ncc(Cl)cc2Cl)c1 | 41.6% (active)
50 | O=C(NCC1CCCO1)c1ccccc1-c1nc(-c2ccccc2Cl)no1 (stereo not drawn) | 27.4% (active)
51 | CCC(NC(=O)C1CCCC1)c1ccc(C)cc1 (stereo not drawn) | -1.61%
52 | CN1CCN(NC(=O)c2ccc(S(=O)(=O)N3CCCCCC3)cc2)CC1 | -2.75%
53 | CCn1c(SCC(=O)NC2CCCC2)nnc1-c1ccoc1C | -1.45%
54 | CCOC(=O)/C(N=Nc1cc(C(=O)O)cc(C(=O)O)c1)=C(\O)CCl | -1.38%
55 | O=C(NC1CCCC1)C1CC(=O)N(c2ccc(F)cc2)C1 (stereo not drawn) | -4.78%
56 | O=S(=O)(Nc1cccc2cccnc12)c1cccc2cccnc12 | -4.18%
57 | C=C(C)CNC(=S)/N=c1\scc(C)n1CC | 10.1%
58 | O=C(COc1ccc(S(=O)(=O)N2CCCCC2)cc1)NCc1ccccn1 | 0.485%
59 | CCOc1ccc(C(=O)Nc2c3c(nn2-c2ccccc2)CS(=O)(=O)C3)cc1 | -1.43%
60 | COc1cccc(C(=O)Nc2cc3c(cc2Br)OCCCO3)c1 | 86.1% (active)
61 | c1ccc(-c2cn3c(n2)CCc2ccc4cccnc4c2-3)cc1 | 11.1%
62 | COc1ccc(NC(=S)N2CCc3cc(OC)c(OC)cc3C2)cc1 | 14.2%
63 | CCOC(=O)CNC(=O)/C(=C\c1ccc(F)cc1)NC(=O)c1ccccc1 | -0.456%
